Screens from PubChem BioAssay.
In the library only some 3% were active in any assay of this set; here they are far more common.
HEK293 cAMP ctrl = parental HEK293 cAMP activation (counter-screen) | parental HEK293 CNG cAMP sensor, membrane potential fluorescence | Potency, µM (doses to about 57.1 µM), actives largely listed as activators | 73,000 tested, 2.5% active; also: nearly all actives have a fitted effect of over 55% in size
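Counterscreen for endogenous-receptor signalling: CNG-channel HEK 293 cells report cAMP rise by membrane depolarization. After 60 min dye equilibration with 100 uM RO 20-1724, compounds incubated 30 min before bottom-read fluorescence at 590 nm.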
15-hLO inh = blocks human 15-lipoxygenase activity. 74,000 tested, 1.4% active. Potency, µM (highest dose often 57.1 µM), hits mostly inhibitors. AID 887. purified 15hLO-1, xylenol orange hydroperoxide absorbance; also: nearly all actives have a fitted effect of over 55% in size
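Purified human 15hLO-1 (40 nM final) in 25 mM Hepes pH 7.5, 0.01% Triton X-100 was preincubated with compound 15 min at room temperature, then reacted 6 min with 50 uM arachidonic acid; hydroperoxide detected by Fe-XO, 573/405 nm absorbance ratio.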
Caspase-1 inhib = allosteric or competitive inhibitors of human caspase-1; P29466; Caspase-1 enzyme, Ac-WEHD-AFC fluorogenic rate; Potency, µM (series often up to 57.5 µM), actives largely listed as inhibitors; 75,000 tested, 0.03% active; AID 900
Target sequence (P29466 120-297 limits assumed): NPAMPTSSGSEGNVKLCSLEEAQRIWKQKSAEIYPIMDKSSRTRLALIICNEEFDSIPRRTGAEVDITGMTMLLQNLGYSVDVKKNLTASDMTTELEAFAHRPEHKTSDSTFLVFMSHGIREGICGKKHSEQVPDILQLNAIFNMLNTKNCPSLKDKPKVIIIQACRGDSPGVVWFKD
Target sequence (P29466 317-404 limits assumed): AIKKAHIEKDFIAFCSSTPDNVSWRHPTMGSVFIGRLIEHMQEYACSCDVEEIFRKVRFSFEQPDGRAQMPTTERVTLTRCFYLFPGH
15-hLO-2 inh = blocks human 15-lipoxygenase 2 activity. AID 881. O15296. Potency, µM (titrated, usually from 57.1 µM), most hits filed as inhibitors. 110,000 tested, 0.56% active. purified 15hLO-2, xylenol orange hydroperoxide absorbance; also: nearly all actives have a fitted effect of over 60% in size
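Purified human 15hLO-2 (50 nM final) preincubated with compounds 15 min at room temperature in 25 mM Hepes pH 7.5, 0.01% Triton X-100, then 45 uM arachidonic acid added for 90 min; hydroperoxide detected via ferrous/xylenol orange, 573/405 nm absorbance ratio.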
TSHR ag = agonists of human thyroid stimulating hormone receptor | P16473 | 73,000 tested, 0.48% active | HEK293-CNG-TSHR cells (CNG channel as cAMP sensor), membrane potential dye, cAMP | Potency, µM (titrated, usually from 57.1 µM), most hits filed as activators | AID 926; active = well fitted activation curve with a large enough effect in the main read-out, with a control signal flat, not every such curve was filed as active; inconclusive = small, poorly fitted or top-dose-only effect, or a change in a side signal; inactive = no such curve, though single readings can be large or run the other way; reference of the percent scale not stated here;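 also: the control signal comes from parental cells without the receptor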
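HEK 293 cells stably expressing TSHR and a modified CNG channel, with CNG-only parental cells as counterscreen, were preloaded 60 min at room temperature with membrane potential dye containing 100 uM RO 20-1724. Compound exposure was 30 min, and depolarization was read as fluorescence at 590 nm.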
Casp7 inh = allosteric or competitive inhibitors of human caspase-7; P55210; recombinant caspase-7, Ac-DEVD-AFC fluorescence rate; Potency, µM (highest dose often 57.5 µM), most hits filed as inhibitors; 75,000 tested, 0.02% active; AID 889; active = well fitted inhibition curve with a large enough effect in the main read-out, with a control signal flat, not every such curve was filed as active; inconclusive = small, poorly fitted or top-dose-only effect, or a change in a side signal
Target sequence (P55210 24-198 limits assumed): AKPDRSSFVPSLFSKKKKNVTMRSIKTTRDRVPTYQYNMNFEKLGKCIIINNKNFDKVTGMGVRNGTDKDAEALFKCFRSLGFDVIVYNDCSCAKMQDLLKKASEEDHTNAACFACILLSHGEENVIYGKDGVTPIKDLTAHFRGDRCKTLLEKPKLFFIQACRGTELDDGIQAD
Target sequence (P55210 207-303 limits assumed): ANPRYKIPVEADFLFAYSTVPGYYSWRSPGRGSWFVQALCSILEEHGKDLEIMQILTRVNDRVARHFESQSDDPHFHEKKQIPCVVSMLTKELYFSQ
A number is an active result; - = inactive; ? = inconclusive; . = no result shown; [ ] = dose if it differs, or a comment. Unless noted, calls follow the shape of the dose curve; as a rule, active = well fitted curve in the direction sought with a large enough effect; inconclusive = small, poorly fitted or top-dose-only effect, or another doubt; inactive = no such curve, though single readings can be large; an effect the other way counts as inactive or inconclusive.

SMILES	HEK293 cAMP ctrl	15-hLO inh	Caspase-1 inhib	15-hLO-2 inh	TSHR ag	Casp7 inh
COc1cccc(/C=C/C(=O)c2ccc[nH]2)c1	.	.	.	-	.	.
COc1ccccc1OCC(=O)Nc1cccc(-c2nc3ccccc3o2)c1	25.1µM	-	-	-	?	-
Cc1ccc(CN2C(=O)C(C)(C)Oc3ccc(C(=O)N4CCCCC4)cc32)cc1	25µM	-	-	-	?	-
COc1ccc(CN2C(=O)c3cccnc3C2Nc2cc(Cl)ccc2OC)cc1 (stereo not drawn)	-	16µM	-	?	-	-
O=c1cnc2cncnc2n1Cc1ccccc1Cl	-[0.457 µM]	-	-	-	31.6µM	-
CN(Cc1ccco1)c1nc(-c2ccc3c(c2)OCO3)nc2ccccc12	?	-	-	-	?	-
Cc1ccc(C(=O)NC(=S)Nc2ccccc2C(F)(F)F)cc1C	.	.	.	25µM	.	.
C#CCCCO/N=C1/C[C@@H](O)[C@@H](O)[C@@H]2[C@@H]3C(=O)N(CCC(=O)OCC)C(=O)[C@H]3CC[C@@H]12	-[11.4 µM]	-[11.4 µM]	-[11.5 µM]	.	-[11.4 µM]	-[11.5 µM]
COC(=O)[C@@]1(Cc2ccc(OC)cc2)[C@H]2c3cc(C(=O)N(C)C)n(CCc4ccccn4)c3C[C@H]2CN1C(=O)c1ccccc1	-	.	-	-	-	-
CCN(CC)S(=O)(=O)c1ccc(NC(=O)CSc2nnc(-c3cccc(OC)c3)n2C)cc1	.	.	.	-	.	.
Cc1onc(-c2ccccc2Cl)c1C(=O)N1CCCc2ccccc21	-	-	-	-	-	-
O=C(Nc1nc(-c2ccc(Cl)s2)cs1)c1cccs1	25µM	25µM	-	-	?	-
Nc1c(Cl)cc(Cl)cc1Cl	-	-	-	-	-	-
COCCNC(=O)C(c1cccc(OC)c1)N(C(=O)Cn1nnc2ccccc21)c1cccnc1 (stereo not drawn)	-	-	-	-	-	-
COc1cc(-c2nnc(SCc3ccccc3Cl)o2)cc(OC)c1OC	?	-	-	-	?	-
O=C(Nc1ccccc1)N1CCCC2(CCN(C(=O)c3cc(C(F)(F)F)cc(C(F)(F)F)c3)CC2)C1	-	-	-	-	25µM	-
CN(C)Cc1ccccc1-c1nccc(NCc2cccs2)n1	25µM	-	-	-	?	-
Cc1ccc(C2C=C(c3ccc4c(c3)OCO4)Nc3ncnn32)cc1 (stereo not drawn)	-	-	.	.	.	?
CN(C)CCCn1cc(C2=C(c3c[nH]c4ccccc34)C(=O)NC2=O)c2ccccc21	-	-	-	-	?	-
CC(C)(CNC(=O)c1cccs1)CNC(=O)c1cccs1	32µM	-	-	-	?	-
O=C(O)CCCC[C@@H]1SC[C@H]2NC(=O)N[C@H]12	-	.	.	.	-	.
C[N+]1(C)CCO[C@](O)(c2ccccc2)C1	-[11.4 µM]	-[11.4 µM]	-[11.5 µM]	-[11.4 µM]	-[11.4 µM]	-[11.5 µM]
N#CC1=C(N)SC(N)=C(C#N)C1c1cccc(Oc2ccccc2)c1	?	5µM	-	?	?	-
C=CC(=O)OCC(CO)(COC(=O)C=C)COC(=O)C=C	-	-	-	-	-	-
C=C1CC[C@H](O)C/C1=C/C=C1\CCC[C@]2(C)[C@H]1CC[C@H]2[C@@H](C)/C=C\[C@@H](C)C(C)C	?	?	-	-	?	-
SMILES	HEK293 cAMP ctrl	15-hLO inh	Caspase-1 inhib	15-hLO-2 inh	TSHR ag	Casp7 inh
CCc1nnc(NS(=O)(=O)c2ccc(NC(=S)NC(=O)/C=C/c3ccc(C(C)C)cc3)cc2)s1	.	.	.	25.1µM	.	.
O=c1cnc2cncnc2n1Cc1ccccc1	-	-	-	-	25.1µM	-
COc1ccc(C(=O)Nc2nnc(-c3cccs3)s2)cc1	.	.	.	-	.	.
Cc1nc(NCCO)c2nc(-c3ccccc3)n(CC3CCN(C)CC3)c2n1	-	-	-	-	-	-
Cc1ccc(-n2c(SCC(=O)Nc3ccc4c(c3)OCCO4)nnc2-c2ccco2)cc1	-	-	-	-	25.1µM	-
CCOC(=O)c1c(-c2ccc(C)o2)csc1NC(=O)CSc1nnnn1-c1ccccc1	?	?	-	?	?	-
Cn1cccc1Cc1nnc(SCC(=O)Nc2nc3ccccc3s2)n1CCc1ccccc1	-	-	-	-	-	-
COc1cc(OC)c(C2CC(=O)N3CN(c4ccccc4C)CSC3=C2C#N)cc1OC (stereo not drawn)	-	?	-	?	-	-
O=C(NCCCNC(=O)c1cccs1)c1cccs1	-	-	-	-	-	-
COc1ccc(C(=O)Nc2ccc(Cl)cc2C(=O)NCc2ccco2)cc1OC	25.1µM	-	-	-	?	-
O=S1(=O)CC(NCc2ccccc2)C(Nc2ccccc2)C1 (stereo not drawn)	-	-	-	-[11.4 µM]	-	-
C#C[C@@]1(O)CCC2C3CCC4=CC(=O)CCC4C3CC[C@@]21CC (stereo partly drawn)	.	-	-	-	.	-
CC(C)N(CC(=O)O)CC(=O)O	-[11.4 µM]	-[11.4 µM]	-[11.5 µM]	-[11.4 µM]	-[11.4 µM]	-[11.5 µM]
COC(=O)N1CCC2(CC1)CN(c1cccc(-c3ccccc3)c1)C2	-	-	-	-	-	-
CCC(Oc1ccccc1)C(=O)Nc1ccccc1OC (stereo not drawn)	32µM	-	-	-	?	-
CN(C)Cc1ccccc1-c1nc(N2CCOCC2)c2ccccc2n1	7.9µM	-	-	-	?	-
CCCNC(=O)OC[C@@H]1O[C@H](CCO/N=C(\C)CCN2CCc3nc(CC)c(CC)cc3C2)C=C[C@@H]1Oc1ccc(OC)cc1	-[11.4 µM]	-[11.4 µM]	-[11.5 µM]	.	-[11.4 µM]	-[11.5 µM]
Cc1ccc(NC(=O)NNC(=O)Cn2nc(-c3ccccc3)c(-c3ccccc3)c(C#N)c2=O)cc1	.	.	.	-	.	.
COC(=O)c1ccc(OC)c(CSc2nnc(COc3ccc(OC)cc3)o2)c1	13µM	-	-	-	?	-
CCOC(=O)C(NC(=O)c1ccc(OC)cc1)(OCC1(CC)COC1)C(F)(F)F (stereo not drawn)	-	-	-	-	7.94µM	-
O=c1c2ccccc2sn1-c1cc(S(=O)(=O)N2CCOCC2)ccc1N1CCOCC1	-	16µM	-	0.5µM	-	-
N#C/C(=C\c1ccc(O)c(O)c1)C(=O)Nc1ccccc1	-	3.16µM	-	?	-	-
CCCC(=O)N(c1ccc2oc(=O)sc2c1)S(=O)(=O)c1cccs1	-	16µM	-	-	-[11.4 µM]	-
CN(C)c1ccc(/C=N\NC(=O)c2cnc3ccccc3c2)cc1	-[11.4 µM]	-[11.4 µM]	-[11.5 µM]	-[11.4 µM]	-[11.4 µM]	-[11.5 µM]
CCN1C(=O)/C(=C/N(C)c2ccccc2)OC1=S	-	7.9µM	-	-	-[11.4 µM]	-
O=[N+]([O-])c1ccc2c(N=Nc3ccc4ccccc4c3O)c(O)cc(S(=O)(=O)O)c2c1	?	3.16µM	-[11.5 µM]	3.98µM	?	-[11.5 µM]
CC(=O)NC(Cc1ccccc1C)C(=O)NC1CCN(c2c3c(nc4ncnn24)CCC3)CC1 (stereo not drawn)	-	-	-	.	-	-
CS[C@]12C(=O)C[C@]3(C)[C@@H](CC[C@@]3(O)C(=O)CO)[C@@H]1CCC1=CC(=O)CC[C@]12C	-[11.4 µM]	-[11.4 µM]	-[11.5 µM]	-[11.4 µM]	-[11.4 µM]	-[11.5 µM]
CC1=C(C(=O)OCc2ccccc2)C(c2ccccc2)NC(=O)N1CCCCCC(=O)O (stereo not drawn)	-	.	-	-	.	-
CN1CCN(c2ccnc(-c3cccnc3)n2)CC1	?	-	-	-	?	-
